Results published in the supplement of paper PMC8728848.
This excerpt belongs to a sample that is enriched for the strongest signals.

How the values were obtained:
Experiment in all cases: glycan array binding signal (z-score within array); higher = stronger binding
Conditions in all cases: glycan notation: IUPAC condensed, linker removed
[1] = target: Fuc(a1-2)Gal(b1-3)[Fuc(a1-4)]GlcNAc(b1-2)Man(a1-3)[Fuc(a1-2)Gal(b1-3)[Fuc(a1-4)]GlcNAc(b1-2)Man(a1-3)]Man(b1-4)GlcNAc(b1-4)GlcNAc
Summary of the method: (§1)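 The binding signal is a Z-score computed within each array. Data were drawn from 3228 arrays in the Consortium for Functional Glycomics database, restricted to those with a known protein sequence. Scores were averaged over arrays of the same protein sequence at different concentrations or buffers, and over linkers, and negative values can be taken as non-binding.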

[2] = target: Fuc(a1-2)Gal(b1-4)Glc
Summary of the method: as §1

[3] = target: Fuc(a1-2)Gal(b1-4)GlcNAc(b1-2)[Fuc(a1-2)Gal(b1-4)GlcNAc(b1-4)]Man(a1-3)[Fuc(a1-2)Gal(b1-4)GlcNAc(b1-2)Man(a1-6)]Man(b1-4)GlcNAc(b1-4)GlcNAc
Summary of the method: as §1

[4] = target: Fuc(a1-2)Gal(b1-4)GlcNAc(b1-6)GalNAc
Summary of the method: as §1

[5] = target: Fuc(a1-2)Gal(b1-4)[Fuc(a1-3)]GlcNAc(b1-2)Man(a1-3)[Fuc(a1-2)Gal(b1-4)[Fuc(a1-3)]GlcNAc(b1-2)Man(a1-6)]Man(b1-4)GlcNAc(b1-4)[Fuc(a1-6)]GlcNAc
Summary of the method: as §1

[6] = target: Fuc(a1-2)[Gal(a1-3)]Gal(b1-3)GlcNAc(b1-2)Man(a1-3)[Fuc(a1-2)[Gal(a1-3)]Gal(b1-3)GlcNAc(b1-2)Man(a1-6)]Man(b1-4)GlcNAc(b1-4)GlcNAc
Summary of the method: as §1

[7] = target: Fuc(a1-2)[Gal(a1-3)]Gal(b1-4)GlcNAc(b1-2)Man
Summary of the method: as §1

[8] = target: Fuc(a1-3)GlcNAc
Summary of the method: as §1

[9] = target: Fuc(a1-3)[Gal3S(b1-4)]GlcNAc6S
Summary of the method: as §1

[10] = target: Fuc(b1-3)GlcNAc
Summary of the method: as §1

[11] = target: Gal(a1-3)Gal(b1-4)GlcNAc(b1-2)Man(a1-3)[Gal(a1-3)Gal(b1-4)GlcNAc(b1-2)Man(a1-6)]Man(b1-4)GlcNAc(b1-4)GlcNAc
Summary of the method: as §1

[12] = target: Gal(a1-3)GalNAc
Summary of the method: as §1

[13] = target: Gal(a1-4)Gal(b1-3)GlcNAc(b1-2)Man(a1-3)[Gal(a1-4)Gal(b1-3)GlcNAc(b1-2)Man(a1-6)]Man(b1-4)GlcNAc(b1-4)GlcNAc
Summary of the method: as §1

[14] = target: Gal(a1-4)Gal(b1-4)GlcNAc
Summary of the method: as §1

[15] = target: Gal(a1-4)Gal(b1-4)GlcNAc(b1-2)Man(a1-3)[Gal(a1-4)Gal(b1-4)GlcNAc(b1-2)Man(a1-6)]Man(b1-4)GlcNAc(b1-4)GlcNAc
Summary of the method: as §1

[16] = target: Gal(a1-4)Gal(b1-4)GlcNAc(b1-3)Gal(b1-4)Glc
Summary of the method: as §1

[17] = target: Gal(a1-6)Glc
Summary of the method: as §1

[18] = target: Gal(b1-2)Gal
Summary of the method: as §1

[19] = target: Gal(b1-3)Gal(b1-4)GlcNAc
Summary of the method: as §1

[20] = target: Gal(b1-3)GalNAc(a1-3)[Fuc(a1-2)]Gal(b1-4)Glc
Summary of the method: as §1

[21] = target: Gal(b1-3)GalNAc(a1-3)[Fuc(a1-2)]Gal(b1-4)GlcNAc
Summary of the method: as §1

[22] = target: Gal(b1-3)GalNAc(b1-4)Gal(b1-4)Glc
Summary of the method: as §1

[23] = target: Gal(b1-3)GlcNAc(b1-3)Gal(b1-4)GlcNAc(b1-6)[Gal(b1-3)GlcNAc(b1-3)]Gal(b1-4)Glc
Summary of the method: as §1

[24] = target: Gal(b1-3)[Fuc(a1-4)]GlcNAc(b1-2)Man
Summary of the method: as §1

[25] = target: Gal(b1-4)GlcNAc(b1-2)Man
Summary of the method: as §1

[26] = target: Gal(b1-4)GlcNAc(b1-2)[Gal(b1-4)GlcNAc(b1-6)]Man(a1-6)[Gal(b1-4)GlcNAc(b1-2)Man(a1-3)]Man(b1-4)GlcNAc(b1-4)GlcNAc
Summary of the method: as §1

[27] = target: Gal(b1-4)GlcNAc(b1-3)Gal(b1-3)GlcNAc
Summary of the method: as §1

[28] = target: Gal(b1-4)GlcNAc(b1-3)Gal(b1-4)GlcNAc(b1-3)Gal(b1-4)GlcNAc(b1-3)Gal(b1-4)GlcNAc(b1-2)Man(a1-3)[Gal(b1-4)GlcNAc(b1-3)Gal(b1-4)GlcNAc(b1-3)Gal(b1-4)GlcNAc(b1-3)Gal(b1-4)GlcNAc(b1-2)Man(a1-6)]Man(b1-4)GlcNAc(b1-4)GlcNAc
Summary of the method: as §1

[29] = target: Gal3S6S(b1-4)GlcNAc
Summary of the method: as §1

[30] = target: GalNAc(b1-3)Gal(a1-4)Gal(b1-4)GlcNAc
Summary of the method: as §1

[31] = target: GalNAc(b1-4)GlcNAc
Summary of the method: as §1

[32] = target: GalNAc3S(b1-4)GlcNAc
Summary of the method: as §1

[33] = target: Glc(a1-6)Glc(a1-6)Glc
Summary of the method: as §1

[34] = target: GlcNAc(a1-4)Gal(b1-3)GlcNAc
Summary of the method: as §1

[35] = target: GlcNAc(a1-4)Gal(b1-4)GalNAc
Summary of the method: as §1

[36] = target: GlcNAc(b1-3)Gal(b1-4)GlcNAc(b1-3)Gal(b1-4)GlcNAc(b1-2)Man(a1-3)[GlcNAc(b1-3)Gal(b1-4)GlcNAc(b1-3)Gal(b1-4)GlcNAc(b1-2)Man(a1-6)]Man(b1-4)GlcNAc(b1-4)[Fuc(a1-6)]GlcNAc
Summary of the method: as §1

[37] = target: GlcNAc(b1-3)Man
Summary of the method: as §1

[38] = target: GlcNAc(b1-4)Gal(b1-4)GlcNAc
Summary of the method: as §1

[39] = target: Man(a1-3)[Man(a1-6)]Man(a1-6)[Man(a1-3)]Man
Summary of the method: as §1

[40] = target: Man(b1-4)GlcNAc
Summary of the method: as §1

[41] = target: Neu5Ac(a2-3)Gal(b1-3)GlcNAc(b1-4)Gal(b1-4)Glc
Summary of the method: as §1

[42] = target: Neu5Ac(a2-3)Gal(b1-4)GlcNAc(b1-2)[Neu5Ac(a2-3)Gal(b1-4)GlcNAc(b1-4)]Man(a1-3)[GlcNAc(b1-4)][Neu5Ac(a2-3)Gal(b1-4)GlcNAc(b1-4)Man(a1-6)]Man(b1-4)GlcNAc(b1-4)GlcNAc
Summary of the method: as §1

[43] = target: Neu5Ac(a2-3)Gal(b1-4)GlcNAc(b1-3)Gal
Summary of the method: as §1

[44] = target: Neu5Ac(a2-3)Gal(b1-4)GlcNAc6S
Summary of the method: as §1

[45] = target: Neu5Ac(a2-3)Gal(b1-4)[Fuc(a1-3)]GlcNAc6S
Summary of the method: as §1

[46] = target: Neu5Ac(a2-6)Gal(b1-4)GlcNAc(b1-2)Man(a1-3)Man(b1-4)GlcNAc(b1-4)GlcNAc
Summary of the method: as §1

[47] = target: Neu5Ac(a2-6)Gal(b1-4)GlcNAc(b1-2)Man(a1-3)[Gal(b1-4)GlcNAc(b1-2)Man(a1-6)]Man(b1-4)GlcNAc(b1-4)GlcNAc
Summary of the method: as §1

[48] = target: Neu5Ac(a2-6)Gal(b1-4)GlcNAc(b1-2)[Neu5Ac(a2-6)Gal(b1-4)GlcNAc(b1-4)]Man(a1-3)[GlcNAc(b1-4)][Neu5Ac(a2-6)Gal(b1-4)GlcNAc(b1-2)[Neu5Ac(a2-6)Gal(b1-4)GlcNAc(b1-6)]Man(a1-6)]Man(b1-4)GlcNAc(b1-4)GlcNAc
Summary of the method: as §1

[49] = target: Neu5Ac(a2-6)Gal(b1-4)GlcNAc(b1-2)[Neu5Ac(a2-6)Gal(b1-4)GlcNAc(b1-6)]Man(a1-6)[Neu5Ac(a2-6)Gal(b1-4)GlcNAc(b1-2)Man(a1-3)][GlcNAc(b1-4)]Man(b1-4)GlcNAc(b1-4)GlcNAc
Summary of the method: as §1

[50] = target: Neu5Ac(a2-6)Gal(b1-4)GlcNAc(b1-3)Gal(b1-4)GlcNAc(b1-6)[Gal(b1-3)]GalNAc
Summary of the method: as §1

[51] = target: Neu5Ac(a2-8)Neu5Ac(a2-3)Gal(b1-4)Glc
Summary of the method: as §1

[52] = target: Neu5Gc(a2-3)Gal(b1-3)[Fuc(a1-4)]GlcNAc
Summary of the method: as §1

[53] = target: Neu5Gc(a2-3)Gal(b1-4)GlcNAc(b1-3)Gal(b1-4)GlcNAc(b1-2)Man(a1-3)[Neu5Gc(a2-3)Gal(b1-4)GlcNAc(b1-3)Gal(b1-4)GlcNAc(b1-2)Man(a1-6)]Man(b1-4)GlcNAc(b1-4)GlcNAc
Summary of the method: as §1

[54] = target: Neu5Gc(a2-6)GalNAc
Summary of the method: as §1

B1: Epa6 (Candida glabrata), Q6DTM7_CANGB (protein)
chain: MGSSHHHHHHSSGLVPRGSHMKDDYSSSLSNNNLGWTDPTEFPLGCSPNVTTPKNGLSMELYSYDYLKSGSNPCWDAAYLDPNYPRTGYKSHRLLAKVENVAGNINFYYHAPMGCTSLFDTLPQAYNYRTPLTMTNFTMLLYGYFKPKVTGYHTFTISADDLLFVNFGAGNAFDCCKRESSADDFGNYQAYAVWGSQTAKDDLTVHLDAGLYYPIRIFFNNRDNDGALSLTLKTESDPNPVIDFSDYFYSFDDTKDGCPGLVSYDTS
With B1 the “glycan array binding signal (z-score)” value [1] was -0.229, the “glycan array binding signal (z-score)” value [2] was -0.123 and the “glycan array binding signal (z-score)” value [3] was -0.318. For the same binder, the “glycan array binding signal (z-score)” value [4] was -0.062, the “glycan array binding signal (z-score)” value [5] was -0.257 and the “glycan array binding signal (z-score)” value [6] was 0.454. For the same binder, the “glycan array binding signal (z-score)” value [7] was 0.197, the “glycan array binding signal (z-score)” value [8] was -0.304 and the “glycan array binding signal (z-score)” value [9] was -0.263. For the same binder, the “glycan array binding signal (z-score)” value [10] was -0.331, the “glycan array binding signal (z-score)” value [11] was 3.7 and the “glycan array binding signal (z-score)” value [12] was 4.17. The “glycan array binding signal (z-score)” value [13] was 6.23, the “glycan array binding signal (z-score)” value [14] was 4.65 and the “glycan array binding signal (z-score)” value [15] was 4.02. For the same binder, the “glycan array binding signal (z-score)” value [16] was 4.42, the “glycan array binding signal (z-score)” value [17] was 8.63 and the “glycan array binding signal (z-score)” value [18] was 6.14. The “glycan array binding signal (z-score)” value [19] was 10, the “glycan array binding signal (z-score)” value [20] was 4.95 and the “glycan array binding signal (z-score)” value [21] was 5.98. The “glycan array binding signal (z-score)” value [22] was 3.9, the “glycan array binding signal (z-score)” value [23] was 0.257 and the “glycan array binding signal (z-score)” value [24] was -0.112. For the same binder, the “glycan array binding signal (z-score)” value [25] was -0.283, the “glycan array binding signal (z-score)” value [26] was -0.198 and the “glycan array binding signal (z-score)” value [27] was -0.26. For the same binder, the “glycan array binding signal (z-score)” value [28] was 0.07, the “glycan array binding signal (z-score)” value [29] was -0.306 and the “glycan array binding signal (z-score)” value [30] was -0.126. For the same binder, the “glycan array binding signal (z-score)” value [31] was -0.234, the “glycan array binding signal (z-score)” value [32] was -0.313 and the “glycan array binding signal (z-score)” value [33] was -0.312. The “glycan array binding signal (z-score)” value [34] was -0.306, the “glycan array binding signal (z-score)” value [35] was -0.297 and the “glycan array binding signal (z-score)” value [36] was -0.255. For the same binder, the “glycan array binding signal (z-score)” value [37] was -0.263, the “glycan array binding signal (z-score)” value [38] was -0.357 and the “glycan array binding signal (z-score)” value [39] was -0.281. The “glycan array binding signal (z-score)” value [40] was -0.332, the “glycan array binding signal (z-score)” value [41] was -0.269 and the “glycan array binding signal (z-score)” value [42] was -0.343. For the same binder, the “glycan array binding signal (z-score)” value [43] was -0.336, the “glycan array binding signal (z-score)” value [44] was -0.347 and the “glycan array binding signal (z-score)” value [45] was -0.347. The “glycan array binding signal (z-score)” value [46] was -0.325, the “glycan array binding signal (z-score)” value [47] was -0.301 and the “glycan array binding signal (z-score)” value [48] was -0.311. The “glycan array binding signal (z-score)” value [49] was -0.33, the “glycan array binding signal (z-score)” value [50] was 0.25 and the “glycan array binding signal (z-score)” value [51] was -0.347. For the same binder, the “glycan array binding signal (z-score)” value [52] was -0.331, the “glycan array binding signal (z-score)” value [53] was -0.311 and the “glycan array binding signal (z-score)” value [54] was -0.311.
